For three compounds, outcome and AC50 results are on record in PubChem BioAssay (EPA / NIEHS).

What all share (conditions): mRNA level, 48 h; actives raise or lower the signal
Read-out in assay [1]: Apoptosis regulator Bcl-2 (Homo sapiens) (UniProt P10415)
Description: LTEA_HepaRG_BCL2: Life Technologies and Expression Analysis (LTEA) Assay for Bcl-2 gene using HepaRG (AID 2283475). Put shortly:
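Plated human HepaRG cells are exposed to test chemicals for 48 h across eight concentrations from 100 uM downward in half-log steps (0.5% DMSO). BCL2 expression is then measured by qRT-PCR with housekeeping normalisation and fitted bidirectionally against vehicle.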

Read-out in assay [2]: Bcl-2 (BID) gene, BID (gene 637)
Description: LTEA_HepaRG_BID: Life Technologies and Expression Analysis (LTEA) Assay for Bcl-2 (BID) gene using HepaRG (AID 2283476). Put shortly: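 Cells are plated, cultured 48 h, switched to serum-free induction medium, then dosed 48 h (100 uM top, half-log steps, 0.5% DMSO). RNA is isolated and BID expression read by qRT-PCR.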

Read-out in the next assay: Caspase-3 (Homo sapiens) (UniProt P42574)
Briefly: LTEA_HepaRG_CASP3: Life Technologies and Expression Analysis (LTEA) Assay for cysteine-aspartic acid protease (CASP3) using HepaRG (AID 2283477). A digest of the protocol:
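In HepaRG liver cells dosed for 48 h at up to 100 uM (eight-point, duplicate), CASP3 expression changes are scored by qRT-PCR. Activity is fitted in both directions with 0.5% DMSO as baseline.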

Read-out in assay [3]: Cytochrome P450 (CYP24A1), CYP24A1 (gene 1591)
Description: LTEA_HepaRG_CYP24A1: Life Technologies and Expression Analysis (LTEA) Assay for Cytochrome P450 (CYP24A1) using HepaRG (AID 2283478). A digest of the protocol:
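Human liver HepaRG cultures receive each chemical for 48 h across an eight-point half-log series topping at 100 uM in 0.5% DMSO. Induction or suppression of CYP24A1 mRNA is scored relative to vehicle after housekeeping-gene normalization.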

Read-out in assay [4]: Cytochrome P450 (CYP1A2), CYP1A2 (gene 1544)
Briefly: LTEA_HepaRG_CYP1A2: Life Technologies and Expression Analysis (LTEA) Assay for Cytochrome P450 (CYP1A2) using HepaRG (AID 2283479). Put shortly: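 Assesses CYP1A2 mRNA in human HepaRG liver cells after 48 h chemical exposure at up to 100 uM. Values come from qRT-PCR with bidirectional curve fitting relative to DMSO.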

Read-out in assay [5]: Cytochrome P450 (CYP2B6), CYP2B6 (gene 1555)
Description: LTEA_HepaRG_CYP2B6: Life Technologies and Expression Analysis (LTEA) Assay for Cytochrome P450 (CYP2B6) using HepaRG (AID 2283481). A digest of the protocol:
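Using 48 h treatment of HepaRG cells in serum-free induction medium, concentrations spanned half-log steps from 100 uM in 0.5% DMSO vehicle. CYP2B6 mRNA induction or loss is scored by qRT-PCR against DMSO.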

Read-out in assay [6]: Cytochrome P450 2C19 (Homo sapiens) (UniProt P33261)
Description: LTEA_HepaRG_CYP2C19: Life Technologies and Expression Analysis (LTEA) Assay for CYP2C19 using HepaRG (AID 2283482). Put shortly: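 Human HepaRG liver cells received test chemicals for 48 h (highest 100 uM, half-log dilutions in 0.5% DMSO). CYP2C19 mRNA induction or loss is read by multiplexed qRT-PCR and fitted in both directions versus vehicle.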

Read-out in a further assay: CYP2C8 (gene 1558)
Description: LTEA_HepaRG_CYP2C8: Life Technologies and Expression Analysis (LTEA) Assay for CYP2C8 using HepaRG (AID 2283483). Put shortly:
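HepaRG (human liver line), 48 h chemical exposure, 8-pt half-log series from 100 uM, 0.5% DMSO vehicle. Readout: CYP2C8 transcript by qRT-PCR, housekeeping-normalized. Bidirectional fit vs DMSO baseline.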

Read-out in another assay: CYP2C9 (gene 1559)
Briefly: LTEA_HepaRG_CYP2C9: Life Technologies and Expression Analysis (LTEA) Assay for CYP2C9 using HepaRG (AID 2283484). Put shortly:
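HepaRG, 48 h dosing, 8-pt half-log series, top 100 uM, 0.5% DMSO vehicle. Read-out: CYP2C9 transcript by TaqMan qRT-PCR, housekeeping-normalized (ACTB/GAPDH/POLR2A). Gain or loss fitted vs DMSO baseline.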

Read-out in a further assay: CYP2E1 (gene 1571)
Description: LTEA_HepaRG_CYP2E1: Life Technologies and Expression Analysis (LTEA) Assay for CYP2E1 using HepaRG (AID 2283485). A digest of the protocol:
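Readout is qRT-PCR of CYP2E1 mRNA, normalized to three housekeeping genes and fitted bidirectionally against 0.5% DMSO. HepaRG cells were dosed 48 h at eight concentrations, highest 100 uM with half-log dilutions.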

Read-out in the next assay: CYP4A11 (gene 1579)
Description: LTEA_HepaRG_CYP4A11: Life Technologies and Expression Analysis (LTEA) Assay for CYP4A11 using HepaRG (AID 2283486). A digest of the protocol:
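Readout is CYP4A11 mRNA induction or suppression (qRT-PCR, ACTB/GAPDH/POLR2A normalization) in human HepaRG cells after 48 h chemical treatment, concentrations to 100 uM in 0.5% DMSO, fitted bidirectionally against vehicle.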

Read-out in assay [7]: Cytochrome P450 3A4 (Homo sapiens) (UniProt P08684)
Briefly: LTEA_HepaRG_CYP3A4: Life Technologies and Expression Analysis (LTEA) Assay for CYP3A4 using HepaRG (AID 2283487). A digest of the protocol:
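HepaRG, 48 h exposure, 8-pt CRC from 100 uM (half-log), 0.5% DMSO, duplicates; serum-free induction medium. Readout: CYP3A4 mRNA, qRT-PCR, ACTB/GAPDH/POLR2A normalization. Bidirectional fit vs DMSO.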

Read-out in assay [8]: DNA damage-inducible transcript 3 (DDIT3), DDIT3 (gene 1649)
Briefly: LTEA_HepaRG_DDIT3: Life Technologies and Expression Analysis (LTEA) Assay for DNA damage-inducible transcript 3 (DDIT3) using HepaRG (AID 2283488). A digest of the protocol: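 Cells are human HepaRG liver cells treated for 48 h with eight half-log concentrations up to 100 uM in 0.5% DMSO. Transcript levels come from qRT-PCR normalized to three housekeeping genes, with activity fitted in both directions relative to vehicle.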

Read-out in assay [9]: Pro-epidermal growth factor (Homo sapiens) (UniProt P01133)
Description: LTEA_HepaRG_EGF: Life Technologies and Expression Analysis (LTEA) Assay for Epidermal growth factor (EGF) using HepaRG (AID 2283489). Put shortly: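 EGF expression changes in human HepaRG cells are scored by bidirectional fitting relative to 0.5% DMSO controls. Chemicals are tested at eight half-log concentrations up to 100 uM for 48 h in serum-free induction medium.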

Read-out in assay [10]: Early growth response protein 1 (EGR1) transcription factor, EGR1 (gene 1958)
Description: LTEA_HepaRG_EGR1: Life Technologies and Expression Analysis (LTEA) Assay for Early growth response protein 1 (EGR1) transcription factor using HepaRG (AID 2283490). Put shortly:
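HepaRG, 48 h exposure, 8-pt half-log series from 100 uM, 0.5% DMSO vehicle; EGR1 transcript by TaqMan qRT-PCR (Fluidigm array), housekeeping-normalized; bidirectional fit relative to DMSO baseline.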

Read-out in assay [11]: Ezrin (EZR), EZR (gene 7430)
Description: LTEA_HepaRG_EZR: Life Technologies and Expression Analysis (LTEA) Assay for Ezrin (EZR) using HepaRG (AID 2283491). A digest of the protocol:
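Read-out is EZR transcript level by qRT-PCR, normalized to three housekeeping genes and fitted bidirectionally against the DMSO control. Human HepaRG cells received test chemicals for 48 h at eight half-log concentrations up to 100 uM in 0.5% DMSO.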

Read-out in another assay: CYP3A5 (gene 1577)
Briefly: LTEA_HepaRG_CYP3A5: Life Technologies and Expression Analysis (LTEA) Assay for CYP3A5 using HepaRG (AID 2283493). A digest of the protocol:
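Human HepaRG hepatic cells receive 48 h chemical treatment at eight concentrations (half-log steps from 100 uM) in 0.5% DMSO. Expression of CYP3A5 is quantified by Fluidigm qRT-PCR and normalized to three reference genes.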

Read-out in assay [12]: Fatty Acid-Binding Protein 1 (FABP1), FABP1 (gene 2168)
Description: LTEA_HepaRG_FABP1: Life Technologies and Expression Analysis (LTEA) Assay for Fatty Acid-Binding Protein 1 (FABP1) using HepaRG (AID 2283494). Put shortly: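 qRT-PCR readout of FABP1 transcript (normalized to three housekeeping genes) after 48 h chemical exposure of HepaRG cells; eight concentrations, half-log steps, max 100 uM, 0.5% DMSO vehicle; gain or loss fitted relative to DMSO baseline.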

Read-out in assay [13]: cysteine-aspartic acid protease (CASP8), CASP8 (gene 841)
Briefly: LTEA_HepaRG_CASP8: Life Technologies and Expression Analysis (LTEA) Assay for cysteine-aspartic acid protease (CASP8) using HepaRG (AID 2283480). Put shortly:
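qRT-PCR readout of CASP8 mRNA, normalized to three housekeeping genes, after 48 h chemical exposure of HepaRG cells; 8-point half-log series, top 100 uM, 0.5% DMSO vehicle. Bidirectional curve fitting against DMSO baseline.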

Read-out in assay [14]: Cytochrome P450 3A7 (Homo sapiens) (UniProt P24462)
Briefly: LTEA_HepaRG_CYP3A7: Life Technologies and Expression Analysis (LTEA) Assay for CYP3A7 using HepaRG (AID 2283492). Put shortly: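 Cells were thawed, plated, cultured 48 h, then treated for a further 48 h with chemicals (eight-point half-log series from 100 uM, 0.5% DMSO). RNA was isolated and CYP3A7 expression quantified by qRT-PCR normalised to ACTB, GAPDH and POLR2A.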

Activity calls are given as the source filed them. How the source made its calls: active means hit-call score of the fitted dose curve at least 0.9, where 1 is the maximum; inactive means score below 0.9.

Chain of Caspase-3 (Homo sapiens) (P42574 whole entry, looked up): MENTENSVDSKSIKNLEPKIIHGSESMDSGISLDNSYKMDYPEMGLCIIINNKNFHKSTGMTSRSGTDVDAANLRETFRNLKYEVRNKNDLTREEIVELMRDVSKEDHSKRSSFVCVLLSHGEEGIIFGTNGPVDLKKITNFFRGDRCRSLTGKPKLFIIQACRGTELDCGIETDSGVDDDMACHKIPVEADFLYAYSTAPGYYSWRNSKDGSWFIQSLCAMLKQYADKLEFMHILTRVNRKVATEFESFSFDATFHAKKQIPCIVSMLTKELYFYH
Chain of Apoptosis regulator Bcl-2 (Homo sapiens) (P10415 whole entry, looked up): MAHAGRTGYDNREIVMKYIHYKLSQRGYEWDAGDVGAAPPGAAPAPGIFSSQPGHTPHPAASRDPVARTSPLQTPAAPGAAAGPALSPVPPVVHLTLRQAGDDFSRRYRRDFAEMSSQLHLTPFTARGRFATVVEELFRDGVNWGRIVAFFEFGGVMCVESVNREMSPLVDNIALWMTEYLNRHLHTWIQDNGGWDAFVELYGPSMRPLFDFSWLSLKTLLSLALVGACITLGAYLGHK
Chain of Cytochrome P450 2C19 (Homo sapiens) (P33261 whole entry, looked up): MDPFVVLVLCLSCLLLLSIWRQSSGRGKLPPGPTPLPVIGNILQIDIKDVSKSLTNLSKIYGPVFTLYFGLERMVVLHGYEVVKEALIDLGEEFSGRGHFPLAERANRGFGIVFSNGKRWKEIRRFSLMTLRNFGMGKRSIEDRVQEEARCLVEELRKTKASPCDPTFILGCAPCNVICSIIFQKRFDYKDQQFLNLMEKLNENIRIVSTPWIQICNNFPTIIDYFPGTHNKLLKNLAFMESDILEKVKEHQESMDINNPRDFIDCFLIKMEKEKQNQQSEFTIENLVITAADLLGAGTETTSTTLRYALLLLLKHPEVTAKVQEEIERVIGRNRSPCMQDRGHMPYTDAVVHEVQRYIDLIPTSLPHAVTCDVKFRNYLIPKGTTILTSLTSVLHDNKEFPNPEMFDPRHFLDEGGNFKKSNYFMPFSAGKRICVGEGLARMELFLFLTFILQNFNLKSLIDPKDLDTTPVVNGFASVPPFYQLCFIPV
Chain of Cytochrome P450 3A4 (Homo sapiens) (P08684 whole entry, looked up): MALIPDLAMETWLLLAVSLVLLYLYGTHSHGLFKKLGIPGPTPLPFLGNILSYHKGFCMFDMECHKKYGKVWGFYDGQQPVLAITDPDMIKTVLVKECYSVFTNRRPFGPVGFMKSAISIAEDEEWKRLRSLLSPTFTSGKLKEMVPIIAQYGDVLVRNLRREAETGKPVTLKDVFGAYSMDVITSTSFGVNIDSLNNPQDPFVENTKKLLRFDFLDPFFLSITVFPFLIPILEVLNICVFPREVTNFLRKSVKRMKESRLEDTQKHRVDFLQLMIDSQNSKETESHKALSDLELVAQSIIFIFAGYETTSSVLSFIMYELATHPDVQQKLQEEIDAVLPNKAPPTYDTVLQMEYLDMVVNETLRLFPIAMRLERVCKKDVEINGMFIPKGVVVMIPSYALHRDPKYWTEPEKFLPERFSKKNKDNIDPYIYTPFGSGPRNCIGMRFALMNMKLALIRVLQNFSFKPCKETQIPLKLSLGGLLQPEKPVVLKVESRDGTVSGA
Chain of Cytochrome P450 3A7 (Homo sapiens) (P24462 whole entry, looked up): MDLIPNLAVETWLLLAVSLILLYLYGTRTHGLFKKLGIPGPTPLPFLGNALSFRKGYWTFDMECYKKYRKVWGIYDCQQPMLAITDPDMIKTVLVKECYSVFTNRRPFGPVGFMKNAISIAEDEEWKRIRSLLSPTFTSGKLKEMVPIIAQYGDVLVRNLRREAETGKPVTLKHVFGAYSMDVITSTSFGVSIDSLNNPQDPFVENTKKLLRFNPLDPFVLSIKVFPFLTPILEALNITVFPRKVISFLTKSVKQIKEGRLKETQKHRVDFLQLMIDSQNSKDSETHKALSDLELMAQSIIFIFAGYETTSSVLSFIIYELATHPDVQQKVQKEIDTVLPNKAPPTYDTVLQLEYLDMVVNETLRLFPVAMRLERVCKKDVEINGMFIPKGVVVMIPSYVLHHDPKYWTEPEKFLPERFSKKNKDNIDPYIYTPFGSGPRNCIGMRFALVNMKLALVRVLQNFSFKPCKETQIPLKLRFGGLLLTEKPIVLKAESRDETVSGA

On to `Cc1ccc(C(C)C)cc1`, for which the compound was classed as inactive (in [1]; in assay [2]; with Caspase-3 (Homo sapiens); in [3]; in assay [4]; in assay [5]). For the same compound, the outcome (in assay [6]; in the assay with CYP2C8 (gene 1558); in the assay with CYP2C9 (gene 1559); with CYP2E1 (gene 1571); with CYP4A11 (gene 1579); in assay [7]) was inactive. For the same compound, the call (in assay [8]; in assay [9]; in assay [10]; in assay [11]; with CYP3A5 (gene 1577); in assay [12]) was inactive.
In the case of `CCN(Cc1cccnc1)C(=O)c1cccc(Cl)c1[C@]1(C)C(=O)N(Cc2ccc(OC)cc2OC)c2ccc(Cl)cc21`, the AC50 was 11.4 µM (active) in assay [1]; 22.2 µM (active) in assay [4]; 12.5 µM (active) in assay [13]; 25.8 µM (active) in assay [5]; 26.1 µM (active) in assay [6]; 25.8 µM (active) with CYP2C8 (gene 1558). For the same compound, the AC50 with CYP2C9 (gene 1559) is 26.2 µM (active); with CYP4A11 (gene 1579), 16.7 µM (active); in assay [7] it was 25.9 µM (active); in [8], 11.5 µM (active); in [9], 15.5 µM (active); in [14], 24.1 µM (active). The concentration at half-maximal activity (AC50) in [12] was 22.3 µM (active). The compound was called inactive (in assay [2]; with Caspase-3 (Homo sapiens); in assay [3]; in assay [10]; in [11]; with CYP3A5 (gene 1577)).
On to `CC1(C)NC(=O)N(c2ccc([N+](=O)[O-])c(C(F)(F)F)c2)C1=O`, for which the concentration at half-maximal activity (AC50) was 78.9 µM (active) in [1]; 85.5 µM (active) in [4]; 81.4 µM (active) in assay [5]; 12.4 µM (active) in assay [6]; 85.5 µM (active) with CYP2C8 (gene 1558); 83.6 µM (active) with CYP2C9 (gene 1559). The AC50 in the assay with CYP2E1 (gene 1571) was 63.2 µM (active); with CYP4A11 (gene 1579), 69.3 µM (active); in assay [8], 75.7 µM (active); in [11], 93 µM (active); in the assay with CYP3A5 (gene 1577), 32.3 µM (active); in assay [12], 66.7 µM (active). The call (in [2]; with Caspase-3 (Homo sapiens); in [3]; in assay [9]; in assay [10]) was inactive.
